Test results taken from PubChem BioAssay (NCATS).
Inconclusive results are not listed. Activity calls are given as the source filed them. Calls come from the whole dose curve; as a rule, active = well fitted inhibition curve with a large enough effect; inconclusive = small, poorly fitted or top-dose-only effect; inactive = flat fitted curve, though single readings scatter.

What was measured:
Test in all cases: qHTS profiling for inhibitors of Plasmodium falciparum proliferation (AID 504749); note: nearly all actives have a fitted effect of over 60% in size
Conditions in all cases: P. falciparum in erythrocytes, SYBR Green DNA, 72 h; series mostly up to 28.7 µM
7G8 = system: 7G8
Outline: (§1)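 P. falciparum-infected erythrocytes (0.3% parasitemia, 2.5% hematocrit final) were exposed to compounds for 72 h at 37 C in 5% CO2, then lysed with SYBR Green buffer overnight at room temperature; parasite DNA fluorescence was normalized to artemisinin and DMSO controls.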

AA1029 = system: AA1029
Outline: as §1

AS120 = system: AS120
Outline: as §1

ATS189 = system: ATS189
Outline: as §1

ATS95 = system: ATS95
Outline: as §1

C2A = system: C2A
Outline: as §1

CP185 = system: CP185
Outline: as §1

CP191 = system: CP191
Outline: as §1

CP192 = system: CP192
Outline: as §1

CP194 = system: CP194
Outline: as §1

CP201 = system: CP201
Outline: as §1

CP203 = system: CP203
Outline: as §1

CP211 = system: CP211
Outline: as §1

CP215 = system: CP215
Outline: as §1

CP217 = system: CP217
Outline: as §1

CP237 = system: CP237
Outline: as §1

CP238 = system: CP238
Outline: as §1

CP247 = system: CP247
Outline: as §1

CP250 = system: CP250
Outline: as §1

CP252 = system: CP252
Outline: as §1

Measured: Potency
Potency is the fitted concentration of half-maximal effect.

CCCCCCCCCC(=O)O[C@H]1CC[C@H]2[C@@H]3CCC4=CC(=O)CC[C@@H]4[C@H]3CC[C@]12C
inactive: all assays above

O=c1[nH]oc2c1CCNC2
inactive: all assays above

CN1C(=O)CCS(=O)(=O)C1c1ccc(Cl)cc1 (centres undefined)
inactive: all assays above

COP(=S)(OC)SCN1C(=O)c2ccccc2C1=O
not listed: CP247
inactive: all other assays above

O=C1CN=C(c2ccccc2)c2cc([N+](=O)[O-])ccc2N1
inactive: all assays above

NCCc1ccc(O)cc1
inactive: all assays above

CN1C[C@H](C(=O)N[C@]2(C)O[C@@]3(O)[C@@H]4CCCN4C(=O)[C@H](Cc4ccccc4)N3C2=O)C=C2c3cccc4[nH]cc(c34)C[C@H]21
active: 7G8 0.0794 µM | AA1029 1 µM | AS120 0.562 µM | ATS189 3.16 µM | ATS95 0.708 µM | C2A 3.55 µM | CP185 3.98 µM | CP191 1.58 µM | CP192 8.49 µM | CP194 13.5 µM | CP201 15.1 µM | CP203 4.26 µM | CP211 15.1 µM | CP215 5.36 µM | CP217 1.41 µM | CP237 0.224 µM | CP238 1.41 µM | CP247 3.55 µM | CP250 3.16 µM | CP252 1 µM

O=c1oc2ccccc2c(O)c1Cc1c(O)c2ccccc2oc1=O
inactive: all assays above

O=C1OC(c2ccc(O)c(S(=O)(=O)O)c2)(c2ccc(O)c(S(=O)(=O)O)c2)c2c(Br)c(Br)c(Br)c(Br)c21
inactive: all assays above

C[C@]12CC[C@@H]3c4ccc(OC(=O)N(CCCl)CCCl)cc4CC[C@H]3[C@@H]1CC[C@@H]2O
inactive: all assays above

Nc1ccccc1C(=O)O
inactive: all assays above

CN1CCC(O)(c2ccc(F)cc2)C(C(=O)c2ccc(F)cc2)C1 (centres undefined)
inactive: all assays above

O=P1(N(CCCl)CCCl)NCCCO1 (centres undefined)
inactive: all assays above
